Compound activity from PubChem.
Most compounds without a hit are left out; they make up all but 8.3% or so of the library.
RORgamma inh: ROR gamma (mouse) transcription inhibition. P51450. Drosophila S2 Gal4-RORgamma UAS-luciferase reporter, 20 h. Potency, µM (highest dose often 53.6 µM), most hits filed as inhibitors. hit rate 5.4% among 310,000; further: nearly all actives have a fitted effect of over 60% in size
Target sequence (P51450 whole entry, looked up, the tested form may be a part): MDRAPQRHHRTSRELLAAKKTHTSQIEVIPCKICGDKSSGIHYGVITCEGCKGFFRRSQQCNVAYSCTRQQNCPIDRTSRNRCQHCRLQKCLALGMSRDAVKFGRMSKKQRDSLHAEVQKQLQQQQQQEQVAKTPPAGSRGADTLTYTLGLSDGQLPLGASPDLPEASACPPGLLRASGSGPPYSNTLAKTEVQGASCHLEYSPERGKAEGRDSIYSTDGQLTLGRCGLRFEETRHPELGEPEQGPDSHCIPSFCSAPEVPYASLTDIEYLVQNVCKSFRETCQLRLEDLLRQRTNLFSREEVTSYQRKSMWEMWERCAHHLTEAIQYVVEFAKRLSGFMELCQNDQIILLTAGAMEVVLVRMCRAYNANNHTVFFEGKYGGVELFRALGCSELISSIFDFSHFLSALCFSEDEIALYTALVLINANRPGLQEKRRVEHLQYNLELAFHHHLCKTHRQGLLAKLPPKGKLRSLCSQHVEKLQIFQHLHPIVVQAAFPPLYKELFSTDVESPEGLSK
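Schneider cells (Drosophila), stable Gal4 DBD–ROR gamma + UAS-luc; 1 hr cmpd preincubation; Cu2+ induction 700 uM final; 20 hr ambient; luminescence.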
Giardia killer: kills Giardia lamblia. activity change, % at 7.66 µM, hits read low. AID 540267. hit rate 0.15% among 340,000. Giardia lamblia trophozoite viability; in the data active means activity change below about -80%; inconclusive means between about -30% and that limit;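 further: parasites exposed to compound for two days anaerobically before the ATP read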
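Trophozoite viability was measured as ATP-dependent luminescence, read 15-30 min after reagent addition. Before that, parasites at 100 cells/well were exposed to compounds for 48 h, anaerobically, at 37 deg C.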
VP16 counter: inhibits Gal4-VP16 luciferase reporter, ROR gamma counter-screen | Drosophila S2 Gal4-VP16 UAS-luciferase, luminescence, 20 h | Potency, µM (titrated, usually from 53.6 µM), usual class: inhibitors | hit rate 3.5% among 310,000;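 further: Gal4-VP16 expression switched on by copper sulfate through the metallothionein promoter; nearly all actives have a fitted effect of over 50% in size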
MCF10A rerep: induces DNA re-replication in MCF 10a normal breast cells; MCF 10A DNA re-replication, Hoechst nuclear intensity, 48 h; AID 624296; hit rate 2.9% among 350,000; Potency, µM (highest dose often 46.1 µM), actives largely listed as activators; further: nearly all actives have a fitted effect of over 50% in size
SW480 rerep: DNA re-replication induction in SW480 cells. SW480 DNA re-replication, Hoechst DNA content imaging, 48 h. Potency, µM (series often up to 46.1 µM), most hits filed as activators. hit rate 1.8% among 340,000. AID 624297; further: nearly all actives have a fitted effect of over 55% in size
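Cells (250 per well) received 23 nL compound or DMSO by pin tool and were kept 48 hr at 37 C, 5% CO2. Nuclei were then stained with Hoechst for 40 min and scanned for DNA content.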
BCR signal inh: blocks chronic active B-cell receptor signaling; ABC-DLBCL IkBa-CBG/CBR reporter, luminescence ratio, 4 h; AID 493014; hit rate 0.05% among 340,000; Potency, µM (top dose mostly 46.1 µM), actives largely listed as inhibitors; active means well fitted inhibition curve with a large enough effect in the signal ratio, with a control signal flat, not every such curve was filed as active; inconclusive means small, poorly fitted or top-dose-only effect, or effect the other way, or a change in a side signal; the % refers to the signal ratio
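Doxycycline induced both beetle luciferases in TMD8 lymphoma cells; IKK-driven degradation limits the IkappaBalpha-fused green signal, while red luminescence normalises for cell number and nonspecific effects. Compounds tested up to 46 uM, 4 hrs.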
A number is an active result; [ ] = another dose, or the depositor's remark. Unless noted, the call rests on the fitted dose curve; in most records, active means well fitted curve in the direction sought with a large enough effect; inconclusive means small, poorly fitted or top-dose-only effect, or another doubt; inactive means no such curve, though single readings can be large; an effect the other way counts as inactive or inconclusive.

How did O=S(=O)(Nc1nc2ccccc2nc1N1CCc2ccccc2C1)c1ccc(Br)cc1 do in these assays?
RORgamma inh: 7.94µM; Giardia killer: inactive; VP16 counter: inconclusive; MCF10A rerep: 14.6µM; SW480 rerep: inactive; BCR signal inh: inconclusive

How did COc1ccc(NC(=O)CCS(=O)(=O)c2ccccc2Cl)cc1S(=O)(=O)Nc1ccc(Cl)cc1 do in these assays?
RORgamma inh: inactive; Giardia killer: inactive; VP16 counter: inactive; MCF10A rerep: 16µM; SW480 rerep: inconclusive; BCR signal inh: inconclusive

What do the screens show for `O=c1[nH]cncc1OCc1ccccc1`?
Giardia killer: inactive; MCF10A rerep: inactive; SW480 rerep: inactive

What do the screens show for `CCOC(=O)c1c(N)n(-c2ccc(C)c(C)c2)c2nc3ccccc3nc12`?
BCR signal inh: inactive

Results for CCN(CC)CCCC(C)NC(=O)c1c(NC(=O)c2ccccc2)sc2c1CCCC2 (configuration not stated) ?
RORgamma inh: inactive; Giardia killer: inactive; VP16 counter: inactive; MCF10A rerep: 4.61µM; SW480 rerep: inconclusive; BCR signal inh: inconclusive

How did C=CCn1c(N)c(C(=O)OCCC)c2nc3ccccc3nc21 do in these assays?
RORgamma inh: inactive; Giardia killer: inactive; VP16 counter: inactive; MCF10A rerep: inactive; SW480 rerep: inactive[9.22 µM]; BCR signal inh: inconclusive

How did Cc1ccc(-c2nc3n(n2)Cc2ccccc2-3)cc1 do in these assays?
RORgamma inh: inconclusive; Giardia killer: inconclusive; VP16 counter: 10µM; MCF10A rerep: inconclusive; SW480 rerep: inactive; BCR signal inh: inconclusive

What do the screens show for `CCOC(=O)c1nn(-c2ccc(Cl)cc2)c2nnc(Cc3ccc(C)cc3)c(=O)n12`?
RORgamma inh: inactive; Giardia killer: inactive; VP16 counter: 22.4µM; MCF10A rerep: inactive; SW480 rerep: inactive; BCR signal inh: inactive

What do the screens show for `CC(=O)Nc1ccc(NS(=O)(=O)c2ccc(C)cc2)cc1[N+](=O)[O-]`?
RORgamma inh: inactive; Giardia killer: inactive; VP16 counter: inactive; MCF10A rerep: inactive; SW480 rerep: inactive; BCR signal inh: inconclusive

How did CC(=O)NC(C)c1ccc(C(=O)CSc2nnc(C3CC3)n2C2CC2)cc1 (configuration not stated) do in these assays?
Giardia killer: inactive; MCF10A rerep: inactive; SW480 rerep: inactive; BCR signal inh: inactive

Results for CC(/C=N/NC(=O)c1cc(-c2ccccc2)nc2ccccc12)=C\c1ccco1 ?
RORgamma inh: inactive; Giardia killer: inactive; VP16 counter: inactive; MCF10A rerep: inconclusive; SW480 rerep: 8.2µM; BCR signal inh: inconclusive

What do the screens show for `COc1cccc(C(=O)NCCNC(=O)c2cnccn2)c1`?
RORgamma inh: inconclusive; Giardia killer: inactive; VP16 counter: inactive; MCF10A rerep: inactive; SW480 rerep: inactive; BCR signal inh: inactive

How did CCCCn1c(=N)c(S(=O)(=O)c2ccc(Br)cc2)cc2c(=O)n3cccc(C)c3nc21 do in these assays?
RORgamma inh: inactive; Giardia killer: inactive; VP16 counter: inactive; MCF10A rerep: inactive; SW480 rerep: inconclusive; BCR signal inh: inactive

What do the screens show for `CC(=O)c1cc2c(cc1N(C(=O)Cn1nnc3ccccc31)C(C(=O)NCCC(C)C)c1cccnc1)OCO2` (configuration not stated)?
RORgamma inh: inactive; Giardia killer: inactive; VP16 counter: inactive; MCF10A rerep: inactive; SW480 rerep: inactive; BCR signal inh: inactive

Results for CC(C)N(C(=O)[C@H]1CC(CC(=O)NCCN2CCOCC2)C(=O)N2CCc3c([nH]c4ccccc34)[C@]12C)C(C)C (some centres not stated) ?
Giardia killer: inactive; MCF10A rerep: inactive; SW480 rerep: inconclusive; BCR signal inh: inactive

How did CCN1c2ccccc2-c2nc3ccccc3n2C1c1ccccn1 (configuration not stated) do in these assays?
RORgamma inh: 8.91µM; Giardia killer: inactive; VP16 counter: inactive; MCF10A rerep: inactive; SW480 rerep: inactive; BCR signal inh: inconclusive

What do the screens show for `Cc1ccc(C)c(SCC(=O)N(C)CC(=O)Nc2ccc(N3CCOCC3)cc2)c1`?
Giardia killer: inactive; MCF10A rerep: inactive; SW480 rerep: inactive; BCR signal inh: inconclusive

What do the screens show for `COc1ccc(S(=O)(=O)NC2CCCCC2)cc1F`?
RORgamma inh: inactive; Giardia killer: inactive; VP16 counter: inactive; MCF10A rerep: inactive; SW480 rerep: inactive; BCR signal inh: inactive

How did O=S(=O)(Nc1c(Br)cc(Br)c2cccnc12)C1CC1 do in these assays?
Giardia killer: inactive

What do the screens show for `CCN(CC(=O)Nc1ccc(Br)cc1F)CC(=O)NC1CCS(=O)(=O)C1` (configuration not stated)?
Giardia killer: inactive; MCF10A rerep: inactive; SW480 rerep: inactive; BCR signal inh: inactive

Results for C/C(=N\NC(=O)c1nn(C)c(C)c1Br)c1ccc(NC(=O)C2CCCC2)cc1 ?
RORgamma inh: 5.62µM; Giardia killer: inactive; VP16 counter: inconclusive; MCF10A rerep: inactive; SW480 rerep: inactive; BCR signal inh: inactive

How did CCOCCCNC(=O)/C(C#N)=C/c1ccc([N+](=O)[O-])o1 do in these assays?
RORgamma inh: inactive; Giardia killer: inactive; VP16 counter: inactive; MCF10A rerep: 5.2µM; SW480 rerep: inconclusive; BCR signal inh: inconclusive

How did O=C1C2=CC[C@H]3C(=O)N(c4cccc(Oc5ccccc5)c4)C(=O)[C@@H]3[C@@H]2[C@H](O)[C@@H]2O[C@H]12 do in these assays?
RORgamma inh: 2.24µM; VP16 counter: inconclusive

Results for O=C(CSc1nc2ccccc2c2nc(-c3ccccc3)nn12)Nc1ccc(Br)cc1 ?
BCR signal inh: inactive

How did N#C/C(=C\Nc1ccc(Cl)cn1)S(=O)(=O)c1ccccc1 do in these assays?
RORgamma inh: inactive; Giardia killer: inactive; VP16 counter: inactive; MCF10A rerep: inactive; SW480 rerep: inactive; BCR signal inh: inactive

Results for O=C(/C=C/c1c[nH]c2ccccc12)c1ccccc1 ?
RORgamma inh: inactive; Giardia killer: inactive; VP16 counter: inconclusive; MCF10A rerep: inconclusive; SW480 rerep: 18µM; BCR signal inh: inconclusive

Results for CCCN1CN(CCc2ccccc2)CNC1=S ?
RORgamma inh: 1.12µM; Giardia killer: inactive; VP16 counter: 1.78µM; MCF10A rerep: inactive; SW480 rerep: inactive; BCR signal inh: inactive

Results for COc1cc2oc3ccc(C#Cc4ccc(N)cc4)cc3c(=O)c2cc1OC ?
Giardia killer: inactive; MCF10A rerep: 23µM; SW480 rerep: inactive

Results for O=C(Nc1cccc(N2C(=O)C3C4C=CC(C4)C3C2=O)c1)c1cccs1 (configuration not stated) ?
RORgamma inh: inactive; Giardia killer: inactive; VP16 counter: inactive; MCF10A rerep: 0.82µM; SW480 rerep: inactive; BCR signal inh: inactive
